Assay outcomes as filed in PubChem.
In the library only some 1.6% were active in any assay of this set; here they are far more common.
KCNQ2 block: inhibitors of rat KCNQ2 potassium channel; B-score at 10 µM; O88943; CHO-K1 KCNQ2, FluxOR thallium flux, 20 min; hits give low values; 310,000 compounds, 1.1% hits;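 active = fluorescence ratio B-score at most minus 3 library SDs, with starting brightness B-score within 2 library SDs, cut at about -5.5 in these data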
KCNQ2 enhance: KCNQ2 (rat) channel potentiation; O88943; CHO-K1 KCNQ2, FluxOR thallium flux fluorescence; hits give high values; B-score at 10 µM; 310,000 compounds, 0.54% hits; AID 2239;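 active = fluorescence ratio B-score at least 3 SD of library B-scores, with initial fluorescence B-score within 3 of them, cut at about 5.3 in these data; same plate scores as AID 2156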;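 also: B-score of peak minus minimum over baseline fluorescence ratio after K+ and Tl+ stimulus; positive B-score means potentiation of KCNQ2 with more thallium influx and brighter signal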
Kir21 confirm: confirmation of mouse Kir2.1 potassium channel inhibitors. shares compounds with KCNQ2 enhance. Kir2.1-expressing cells, FluxOR thallium flux fluorescence; hits give low values. Tl flux remaining, % of negative control (hits give low values), % at 10 µM. 2,300 compounds, 41% hits. AID 2032;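 active = Primary-screen hit whose thallium flux fell at least 3 control SD below untreated wells in both duplicates, with normal baseline fluorescence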;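 also: 0% = blank wells without stimulus and 100% = stimulated no-compound controls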
Target sequence (P35561 whole entry, looked up): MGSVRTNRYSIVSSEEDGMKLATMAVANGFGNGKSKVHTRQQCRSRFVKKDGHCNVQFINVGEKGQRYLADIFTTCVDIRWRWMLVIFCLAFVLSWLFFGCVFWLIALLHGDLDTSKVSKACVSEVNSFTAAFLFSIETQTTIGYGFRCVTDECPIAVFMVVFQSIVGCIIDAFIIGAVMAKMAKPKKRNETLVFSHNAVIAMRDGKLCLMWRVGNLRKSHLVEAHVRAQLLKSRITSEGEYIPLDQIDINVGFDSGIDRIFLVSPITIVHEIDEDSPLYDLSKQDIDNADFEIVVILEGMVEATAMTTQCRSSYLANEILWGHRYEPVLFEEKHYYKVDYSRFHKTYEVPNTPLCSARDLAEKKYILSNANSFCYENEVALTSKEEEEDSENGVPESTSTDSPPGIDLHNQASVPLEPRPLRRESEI
HEK293 ctr: counter-screen for Kir2.1 inhibitors: effect in parental HEK293 cells; shares compounds with KCNQ2 enhance; FluxOR thallium flux fluorescence; 0% = unstimulated blank wells; FluxOR signal as % of negative control (100 = no effect), % at 10 µM; 2,300 compounds, 19% hits; AID 2105;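 active = dye signal at least 3 control SD above or below untreated wells in both duplicates, raw fluorescence within 3, either direction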;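 also: percent is based on the flux ratio of peak minus minimum fluorescence over baseline F0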
CHO-K1 ctr: alters thallium flux in parental CHO-K1 cells, KCNQ2 counter-screen; shares compounds with KCNQ2 enhance; FluxOR thallium flux fluorescence; zero = vehicle mean+3SD, 100% = vehicle-minus-blank window; activity increase over 3SD of controls, % at 10 µM; 1,200 compounds, 43% hits;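 active = signal rise of at least 3 SD above the untreated control mean, in both duplicate wells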;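 also: counter screen of KCNQ2 potentiator hits so any rise reflects channel-independent effects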
KCNQ1 pot spec: tests whether KCNQ2 potentiators also act on human KCNQ1 | CHO KCNQ1 stable, FluxOR thallium flux fluorescence; beyond 3SD, as % of vehicle-control signal | shares compounds with KCNQ2 enhance | 1,200 compounds, 28% hits | activation over 3SD threshold, % at 10 µM | AID 2283;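 active = fluorescence ratio rise of at least 3 SD of vehicle wells above their mean, in both replicate wells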;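 also: 0% = vehicle mean plus 3 SD and 100% = vehicle minus unstimulated blank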
KCNQ2 pot conf: confirmation of rat KCNQ2 potassium channel potentiators | potentiation, less the hit threshold, % at 10 µM | 1,200 compounds, 68% hits | shares compounds with KCNQ2 enhance | CHO-KCNQ2 cells, FluxOR thallium flux fluorescence | AID 2287;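 active = fluorescence ratio rising 3 SD or more over the vehicle control mean in both replicates, plus primary screen hit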;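 also: peak minus minimum thallium fluorescence divided by baseline after K/Tl stimulus; 0% = vehicle mean plus 3 SD and 100% = vehicle minus unstimulated blank difference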
Kir2-1 sel: mouse Kir2.1 off-target activity of KCNQ2 potentiators | shares compounds with KCNQ2 enhance | HEK293 Kir2.1, FluxOR thallium flux fluorescence | activity over 3SD threshold, % at 10 µM | 1,200 compounds, 2% hits;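 active = fluorescence ratio rise of at least 3 SD above the vehicle-control mean, seen in both replicates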;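 also: 0% = vehicle mean plus 3 SD and 100% = vehicle minus no-stimulus blank window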
KCNQ2 W236L MoA: KCNQ2 potentiators acting on retigabine-insensitive rat KCNQ2 W236L mutant; 940 compounds, 10% hits; CHO KCNQ2-W236L, automated patch clamp current; AID 2558; shares compounds with KCNQ2 enhance; current increase over 3SD of negative controls (%), hits give high values, % at 25 µM;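 active = current increase at least 3 SD of the untreated controls above them in both duplicate recordings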
The depositor's hits bear a star; i = inactive; . = no result given.

SMILES | KCNQ2 block | KCNQ2 enhance | Kir21 confirm | HEK293 ctr | others
O=C(NN1C(=O)C2C(c3ccccc3)C=CC(c3ccccc3)C2C1=O)c1ccncc1 (stereo not given) | i | 6.5* | i | i | CHO-K1 ctr=-1;KCNQ1 pot spec=-7;KCNQ2 pot conf=72*;Kir2-1 sel=-41;KCNQ2 W236L MoA=i
Cc1ccc2nc(SCC(=O)c3cc(C)n(C)c3C)[nH]c2c1 | i | . | . | .
CN(C)c1nc(N)c([N+](=O)[O-])c(NCCO)n1 | i | 0.13 | . | .
CC(CCc1ccccc1)NCc1cccc2ccccc12 (stereo not given) | i | . | 19%* | i
CCCCOCCCNC(=O)c1ccc2c(c1)OCO2 | i | 6.5* | i | i | CHO-K1 ctr=1.4*;KCNQ1 pot spec=-14;KCNQ2 pot conf=-26;Kir2-1 sel=-38
CC(C)c1nc2n[nH]c(N)c2c2c1CCCC2 | i | 2.2 | 40%* | i
CCc1nc(C)cn1S(=O)(=O)c1cc(Cl)c(OC)cc1Cl | i | 0.58 | 58%* | i
CC(C)CC(=O)NC(=S)Nc1nc(-c2cccc3ccccc23)cs1 | i | 8.4* | i | i | CHO-K1 ctr=3.5*;KCNQ1 pot spec=9.8*;KCNQ2 pot conf=-11;Kir2-1 sel=-20
Cc1cc(Br)ccc1OCC(=O)NNC(=O)C(=O)Nc1ccccc1 | i | 11* | i | 228%* | CHO-K1 ctr=70*;KCNQ1 pot spec=-7;KCNQ2 pot conf=36*;Kir2-1 sel=-21;KCNQ2 W236L MoA=i
CC(=O)Nc1ccc(NC(=O)C2CCN(c3ccc(C(F)(F)F)cn3)CC2)cc1 | i | 1.5 | . | .
Cc1occc1C(=O)NCCCCNC(=O)c1ccoc1C | i | 0.46 | . | .
CC(C)Cc1nc2n[nH]c(N)c2c2c1CCCC2 | i | 2.6 | . | .
Cc1cc2c(cc1S(=O)(=O)Nc1cccc(F)c1)n(C)c(=O)c(=O)n2C | i | . | . | .
COc1cc(NC(=O)c2ccccc2)cc(OC)c1 | i | 17* | i | i | CHO-K1 ctr=-16;KCNQ1 pot spec=-12;KCNQ2 pot conf=30*;Kir2-1 sel=-34;KCNQ2 W236L MoA=i
CCN(CC1CCCO1)C(=O)CCc1nnc(CCc2ccc(OC)cc2)o1 (stereo not given) | i | 0.15 | . | .
c1ccc(-c2nc(N3CCNCC3)nc3ccccc23)cc1 | i | . | 50%* | i
CCCCc1ccc(NC(=O)CN(C)CC(=O)Nc2ccccc2Cl)cc1 | i | 0.82 | . | .
CC(=O)/C(C#N)=C1\NC(=O)C(Cc2ccc(F)cc2)S1 (stereo not given) | i | 0.65 | . | .
CC(=O)c1cccc(NC(=S)N2CCN(c3ccccn3)CC2)c1 | i | . | . | .
O=C(NCC1COc2ccccc2O1)c1cccs1 (stereo not given) | i | . | . | .
COc1coc(C(O)CN)cc1=O (stereo not given) | i | 0.73 | . | .
CC(NCc1ccc([N+](=O)[O-])cc1)C1COc2ccccc2O1 (stereo not given) | i | . | . | .
COc1ccc(-c2cn(-c3ccc(OC)cc3)c3[n+]2-c2ccccc2CC3)cc1 | i | . | . | .
CC1CCc2c(sc3ncn(N)c(=N)c23)C1 (stereo not given) | i | . | . | .
O=C(CNS(=O)(=O)/C=C/c1ccccc1)OC1CCOC1=O (stereo not given) | i | 1.2 | . | .
Oc1ccccc1CNc1ccc(Br)cn1 | i | . | . | .
COc1ccccc1C(=O)Nc1ccc(N2CCCCC2)cc1 | i | . | . | .
CCOC(=O)C1CCN(Cc2cccc(OCc3ccccc3)c2)CC1 | i | . | 20%* | i
